According to PubChem BioAssay (NCATS):
Values joined by “and” are separate entries in the source; they are usually repeats but may differ in a detail not shown here. Equal entries are not always repeated. Inconclusive results are not listed. Active and inactive are the calls of the source. Calls follow the shape of the dose curve; as a rule, active = well fitted cell-killing curve with a large enough effect; inconclusive = small, poorly fitted or top-dose-only effect, or effect the other way; inactive = flat fitted curve, though single readings scatter. Peptide text beside a SMILES is read from it.

These compounds were tested on JEG-3 (assay: Primary qHTS to identify gynecologic anti-cancer compounds using libraries of approved drugs and bioactive compounds (AID 1345084; also: nearly all actives have a fitted effect of over 55% in size)). Details: Gynecologic cancer cell panel viability, ATPlite luminescence, 48 h; series mostly up to 57.5 µM; activity change, negative = cytotoxicity: at the top concentration.
In short: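 Luminescence from the ATPlite ATP-monitoring reagent indicates viable cell number; lower signal means cytotoxicity. Cells received compound 16 h after seeding and were exposed for 48 h across five concentrations.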
% is scaled to controls: 0 for no effect and ±100 for the full control effect; potency is read from the fitted curve at half-maximal effect.

Row | Structure (SMILES) | activity change, negative = cytotoxicity | Potency
1 | CCC[C@@H]1C[C@@H](C(=O)N[C@@H]([C@H]2O[C@H](SC)[C@H](O)[C@@H](O)[C@H]2O)[C@@H](C)O)N(C)C1 | -8.56% (inactive) | 
2 | COc1ccc(C2(C#N)CCC(C(=O)O)CC2)cc1OC1CCCC1 (configuration not stated) | 0.0275% (inactive) | 
3 | CC(=O)Nc1ccc(O)cc1 | -1.67% (inactive) | 
4 | Nc1ccc(S(N)(=O)=O)cc1 | 1.65% (inactive) | 
5 | O=C(c1ccccc1)c1ccc2n1CCC2C(=O)O (configuration not stated) | 6.53% (inactive) | 
6 | CCN(CC)C(=S)SSC(=S)N(CC)CC |  | 28.2 µM (active)
7 | CCN(CCO)CCCC(C)Nc1ccnc2cc(Cl)ccc12 (configuration not stated) | -0.0768% [at 6.55 µM] (inactive) and 4.75% [at 6.55 µM] (inactive) | 
8 | Clc1ccc(C(Cn2ccnc2)OCc2ccc(Sc3ccccc3)cc2)c(Cl)c1 (configuration not stated) | 2.84% (inactive) | 
9 | COCCCN1CCC(NC(=O)c2cc(Cl)c(N)c3c2OCC3)CC1 | -15.5% (inactive) | 
10 | O=C(O)CCNC(=O)c1ccc(N=Nc2ccc(O)c(C(=O)O)c2)cc1 | -2.86% (inactive) | 
11 | CCCc1cc(=O)[nH]c(=S)[nH]1 | 12.4% (inactive) | 
12 | Oc1ccc(OCc2ccccc2)cc1 | -14.8% (inactive) | 
13 | Cc1cccc(C)c1OCC(=O)N[C@@H](Cc1ccccc1)[C@@H](O)C[C@H](Cc1ccccc1)NC(=O)[C@H](C(C)C)N1CCCNC1=O | 24.1% (inactive) | 
14 | COC(=O)[C@H](Cc1ccccc1)NC(=O)[C@@H](N)CC(=O)O (H-Asp-Phe-OMe) | 21.5% (inactive) | 
15 | COc1cc2nc(N3CCN(C(=O)C4CCCO4)CC3)nc(N)c2cc1OC (configuration not stated) | -7.43% (inactive) | 
16 | NS(=O)(=O)c1cc(C(=O)O)c(NCc2ccco2)cc1Cl | 1.77% (inactive) | 
17 | Cc1cc(=O)oc2cc(O)ccc12 | 6.49% (inactive) | 
